MCF10A rereplic = inducers of DNA re-replication in MCF 10A breast cells; Potency, µM (series often up to 46.1 µM), for inactives: at the top dose activity, positive = re-replication, usual class: activators; AID 624296; MCF 10A DNA re-replication, Hoechst nuclear intensity, 48 h; 350,000 tested, 2.9% active; further: potency means the concentration at half of the fitted maximal effect; % of control where 0% means no effect; nearly all actives have a fitted effect of over 50% in size
KB-3-1 cytotox = kills parental KB-3-1 adenocarcinoma cells. Potency, µM (series often up to 46.1 µM), hits mostly cytotoxic. AID 1347075. KB-3-1 viability, CellTiter-Glo ATP luminescence, 72 h. 400,000 tested, 1.4% active; further: potency means the concentration at half of the fitted maximal effect; on the % scale 0 is the no-effect control and ±100 the full control effect; nearly all actives have a fitted effect of over 60% in size
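Parental KB-3-1 viability, qHTS format: 72 h compound exposure, 37 °C; CellTiter-Glo; media-only wells and DMSO plates as controls; concentration-effect fits on corrected data.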
KB-V1 MDR tox = KB-V1 MDR subline cytotoxicity | KB-V1 MDR cells viability, CellTiter-Glo, 72 h | Potency, µM (highest dose often 46.1 µM), actives largely listed as cytotoxic | 400,000 tested, 3.4% active | AID 1347076; further: potency means the concentration at half of the fitted maximal effect; on the % scale 0 is the no-effect control and ±100 the full control effect; nearly all actives have a fitted effect of over 60% in size
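KB-V1 cells (P-gp-expressing MDR subline of KB-3-1) in phenol-red-free DMEM with 10% FBS were exposed to library compounds over a concentration series for 72 h at 37 degrees C. Viability read by CellTiter-Glo luminescence; concentration-effect curves fitted after normalization.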
IL1B secr inh = inflammasome signaling inhibition, IL-1 beta readout; activity change, % at 57.5 µM; 360,000 tested, 4.7% active; THP-1 LPS/ATP IL-1B secretion, AlphaLISA, 16 h; active compounds read low; in the data active means activity change below about -50%; inconclusive means mostly about -30% to -49%; further: on the % scale 0 is the no-effect control and ±100 the full control effect
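THP-1 cells pretreated 1 hr with compounds (up to 57.5 uM final), then stimulated with LPS (250 ng/mL final) plus ATP (1.25 mM final); secreted IL-1B measured by AlphaLISA after 16 hr, decreased signal indicating inhibition.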
SW480 rereplic = inducers of DNA re-replication in SW480 colon cancer cells. SW480 DNA re-replication, Hoechst DNA content imaging, 48 h. AID 624297. Potency, µM (top dose mostly 46.1 µM), for inactives: at the highest dose re-replication activation, usual class: activators. 340,000 tested, 1.8% active; further: potency means the concentration at half of the fitted maximal effect; % of control where 0% means no effect; nearly all actives have a fitted effect of over 55% in size
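Image-based read-out: total Hoechst fluorescence of nuclei (405 nm excitation, 500-530 nm emission), with hits raising the fraction of high-intensity nuclei. SW480 colon cells incubated 48 hr with compounds at 37 C.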
Active calls of the source: *; i = inactive; ? = inconclusive; · = not tested or not shown; [ ] = remark or other dose. This is a sample that favours compounds with a hit; in the whole collection about 9.9% have one here. Unless noted, the call rests on the fitted dose curve; in most records, active means well fitted curve in the direction sought with a large enough effect; inconclusive means small, poorly fitted or top-dose-only effect, or another doubt; inactive means no such curve, though single readings can be large; an effect the other way counts as inactive or inconclusive.

SMILES	MCF10A rereplic	KB-3-1 cytotox	KB-V1 MDR tox	IL1B secr inh	SW480 rereplic
Cc1c(NS(=O)(=O)c2ccc(Br)cc2)c(=O)n(-c2ccccc2)n1C	-2.9%	i	i	0.5	-6.1%
Nc1nc(SCc2ccc(Cl)cc2Cl)nc2nc3c(cc12)CCCC3	?	?	?	-2.8	?
O=C(O)CCc1ccc(-c2ccc(Br)cc2)o1	?	i	i	-65.4*	5.8µM*
CCOc1ccc(OCC)c(Nc2ccc3cc(S(=O)(=O)N4CCCC4)ccc3n2)c1	·	i	i	·	·
Nc1nonc1-n1nnc(C(=O)N/N=C/c2ccc(OCc3ccccc3)cc2)c1COc1ccc(F)cc1	11.1%	i	i	15.7	0.4%
COc1ccc(C(=O)C[n+]2cc(-c3ccc(OC)cc3)n3c2CCCC3)cc1	6.6%	?	?	-11.8	?
COc1ccc(C(=O)NCC(=O)N/N=C/c2cccc(OC(=O)c3ccco3)c2)cc1OC	3.26µM*	i	?	-7.7	-7.0%
CN(C)CCCNc1ncnc2c1cnn2-c1ccccc1	4.4%	i	?	0.0	-9.0%
COc1cccc(NC(=O)c2cc(Cl)nnc2Cl)c1	?	?	i	-92.5*	?
Cc1cccc(NC(=O)CCN2CCCC(C)C2)c1 (centres undefined)	1.3%	i	i	4.8	4.9%
Cc1ccc([C@@H]2CC(=O)[C@@H]3CN(S(=O)(=O)c4ccccc4C)[C@H](c4ccc(Cl)cc4)C[C@@H]3N2S(=O)(=O)c2ccc(C)cc2)cc1	·	3.66µM*	?	49.5	·
CCN(CC)S(=O)(=O)c1ccc(C(=O)N(c2ccc(C)cc2)C2C=CS(=O)(=O)C2)cc1 (centres undefined)	-1.0%	i	i	29.9	-2.7%
CCc1ccccc1NC(=O)C(=O)NCC(c1cccnc1)N1CCN(c2ccccc2F)CC1 (centres undefined)	·	i	i	·	·
CC1C(=O)CC(c2ccccc2)N(C)C1c1ccccc1 (centres undefined)	25.9µM*	i	i	-6.5	0.1%
Cc1ccc(C(OCCN(C)C)c2cccc(C(F)(F)F)c2)cc1 (centres undefined)	11.4%	i	i	-66.7*	22.9%
CSc1ccc(C2Nc3cccc4cccc(c34)N2)cc1	6.3%	i	i	7.3	6.7%
O=C(CSc1n[nH]c(-c2ccccn2)n1)Nc1ccc(Cl)cc1	20.4%	?	i	52.2	9.2µM*
O=C(Nc1cccc(-c2cccc(F)c2)c1)C1CCN(Cc2ccc(CO)o2)CC1	10.6%	?	i	-12.8	16.4µM*
CCOC(=O)c1sc(NC(=O)CSc2nnnn2-c2ccc(C)cc2C)nc1C	?	i	i	9.5	-5.8%[9.22 µM]
COCCNC(=O)/C(C#N)=C/c1c(N2CCN(c3ccccc3)CC2)nc2c(C)cccn2c1=O	22.1%	i	i	71.5	?
COCCNC(=O)c1c(N)n(-c2cccc(C)c2)c2nc3ccccc3nc12	18.4µM*	i	i	-52.7*	13µM*
CSc1ccc(CN(C)Cc2nc3ccccc3c(=O)[nH]2)cc1	-2.7%	i	20.6µM*	3.0	-2.7%
COCc1cc(=O)[nH]c(Nc2nc(C)c3ccccc3n2)n1	?	?	20.6µM*	-64.9*	?
Cc1ccccc1Nc1c(-c2ccc(N3CCOCC3)cc2)nc2ccc(Cl)cn12	·	i	i	·	·
CC(C)Cn1c(N2CCN(CC(=O)Nc3ccc(Cl)cc3)CC2)nc2ccccc21	17.9%	i	i	-85.1*	?
SMILES	MCF10A rereplic	KB-3-1 cytotox	KB-V1 MDR tox	IL1B secr inh	SW480 rereplic
COCCCN1C(=O)C(CC(=O)NC(c2ccccc2)c2ccccc2)CC(C(=O)N(C(C)C)C(C)C)=C1C (centres undefined)	·	i	i	-10.7	·
COCCNC(=O)C1CCC(CNS(=O)(=O)c2ccccc2)CC1 (centres undefined)	-0.7%	i	i	-1.5	-3.6%
CCOC(=O)c1[nH]c(C)c(C(=O)N2CCN(c3ccccc3)CC2)c1C	3.6%	i	16.4µM*	-0.1	1.2%
Cc1cc(/C=N/n2cnnc2)c(C)n1-c1ccc(Cl)cc1	16.7%	i	i	-8.0	2.3%
Cc1ccc(S(=O)(=O)Nc2cc3c(cc2N2CCOCC2)n(C)c(=O)c(=O)n3C)cc1	1.9%	i	i	-10.5	-12.0%
Cc1ccccc1NC(=O)c1nnn(-c2ccc3c(c2)OCCO3)c1N	-17.2%	i	i	-64.8*	-4.2%
COc1ccc(S(=O)(=O)N2CCOCC2)cc1NS(=O)(=O)c1ccc(F)c(F)c1	-2.6%	i	23.1µM*	17.7	-7.2%
Cc1ccc(C)c(N2C(=O)N(Cc3cc(=O)n4ccccc4n3)c3ccccc3S2(=O)=O)c1	·	?	i	·	·
COc1ccccc1NC(=O)CN(Cc1ccco1)C(=O)c1cncc(Br)c1	2.1%	i	?	-8.1	-14.8%
C[C@@H]1CN([C@@H](C)CO)C(=O)c2cc(C#CC3CCCCC3)cnc2O[C@@H]1CN(C)S(=O)(=O)c1ccc(F)cc1	·	i	?	-52.7*	·
COc1cc(C(=O)OCC(=O)NCCC2=CCCCC2)ccc1OCC(C)C	11.7%	i	i	-3.5	-9.7%
O=C(COc1ccccc1Br)NC(=O)NC1CCCC1	-14.5%	i	i	-15.6	14.6µM*
COC(=O)c1ccc(NC(=O)c2cc(-c3ccncc3)nc3ccccc23)cc1	20.6%	23.1µM*	i	42.2	6.2%
CCOc1ccc(CCNC(=O)c2cc3sccc3n2CC)cc1OCC	21.5%	?	?	-24.2	2.7%
Cc1ccc(-c2ccc([C@H]3[C@@H]4C=CCC[C@@]4(C)C(=O)N3Cc3ccccc3)c(F)c2)cc1	?	i	i	-2.0	7.6%
O=S(=O)(c1cnc(Cl)c(Br)c1)N1CCCCCC1	?	i	i	-103.7*	0.0%
O=C(CCCN1C(=O)/C(=C/c2ccccc2Cl)SC1=S)NNC(=O)c1ccc(Cl)cc1	0.3%	i	i	-19.9	26.4%
CCCc1c(C(=O)N/N=C/C(C)=C/c2ccccc2)nnn1-c1nonc1N	0.9%	i	i	-18.8	26.7%
CN(C)S(=O)(=O)c1cccc(COc2ncnc3c(Cl)cc(Cl)cc23)c1	6.4%	i	i	31.5	-12.0%
COc1cc(/C=C2/CC(C)OC2=O)c([N+](=O)[O-])cc1OC (centres undefined)	-0.9%	i	i	7.8	-13.9%
CCN(CC)CCCN(C(=O)c1ccco1)c1nc(-c2ccc(C)cc2)cs1	17.0%	i	i	-85.3*	?
CN1CCN(c2ccc(S(=O)(=O)N3CCCCC3)cc2NC(=O)COc2cccc(Cl)c2)CC1	?	?	i	-52.3*	?
C=CCOC(=O)C1=C(C)NC(SCC(=O)Nc2nccs2)=C(C#N)C1c1cccs1 (centres undefined)	?	i	i	-16.9	?
Cc1ccc(-c2cc(C(F)(F)F)n3nc(C(=O)NCCCn4ccnc4)cc3n2)cc1C	14.6µM*	i	i	-9.6	?
COc1ccc(NC(=O)Nc2cnccn2)c(OC)c1	-17.3%	5.17µM*	5.8µM*	-23.1	-6.0%

Source: PubChem BioAssay
